In PubChem BioAssay AID720517 (National Center for Advancing Translational Sciences (NCATS), 2013):
Results filed as inconclusive are left out. Entries that show only a call come without a potency. Active and inactive are the calls of the source. Calls follow the shape of the dose curve; as a rule, active = well fitted activation curve with a large enough effect; inconclusive = small, poorly fitted or top-dose-only effect; inactive = flat fitted curve, though single readings scatter.

assay: qHTS for Inhibitors of Cell Surface uPA Generation: FP59 Counterscreen for Cherry-picked Compounds; details: FP59 anthrax toxin cytotoxicity counterscreen, cells; series mostly up to 115 µM

Compound | Potency
O=C(NC(=S)Nc1c(F)cc(F)cc1Br)c1ccc2c(c1)OCCO2 | inactive
CCCNC(=O)C1CCC(CNS(=O)(=O)c2ccc3c(c2)CC(C)N3C(C)=O)CC1 (stereo unspecified) | inactive
Cc1ccc(S(=O)(=O)N2CCC(C(=O)OC(C)C(=O)NC3CCCCC3C)CC2)cc1 (stereo unspecified) | inactive
COc1ccccc1N1CCN(C(=O)CCC(=O)N2CCN(c3ccc(F)cc3)CC2)CC1 | inactive
COc1cccc(NC(=O)N2C3CCCC2CC(NC(C)=O)C3)c1 (stereo unspecified) | inactive
COc1ccc(CNC(=O)C2(CC3CC(c4ccccc4)=NO3)CCNCC2)cc1 (stereo unspecified) | inactive
